{"source": "paper PMC4336329", "about": "(PLoS ONE, 2015)", "note": "Among all 310,000 compounds or so, about 14,000 (4.5%) showed an effect of 50% or more. The effect is printed as a negative number. The entries come from a sample that favours strong results as a whole.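 Further: peak tail current of the secondary pulse compared with the same well before compound.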"}
{"target": "human ether-à-go-go-related gene (hERG) potassium channel (human, UniProt Q12809)", "sequence (Q12809 whole entry, looked up)": "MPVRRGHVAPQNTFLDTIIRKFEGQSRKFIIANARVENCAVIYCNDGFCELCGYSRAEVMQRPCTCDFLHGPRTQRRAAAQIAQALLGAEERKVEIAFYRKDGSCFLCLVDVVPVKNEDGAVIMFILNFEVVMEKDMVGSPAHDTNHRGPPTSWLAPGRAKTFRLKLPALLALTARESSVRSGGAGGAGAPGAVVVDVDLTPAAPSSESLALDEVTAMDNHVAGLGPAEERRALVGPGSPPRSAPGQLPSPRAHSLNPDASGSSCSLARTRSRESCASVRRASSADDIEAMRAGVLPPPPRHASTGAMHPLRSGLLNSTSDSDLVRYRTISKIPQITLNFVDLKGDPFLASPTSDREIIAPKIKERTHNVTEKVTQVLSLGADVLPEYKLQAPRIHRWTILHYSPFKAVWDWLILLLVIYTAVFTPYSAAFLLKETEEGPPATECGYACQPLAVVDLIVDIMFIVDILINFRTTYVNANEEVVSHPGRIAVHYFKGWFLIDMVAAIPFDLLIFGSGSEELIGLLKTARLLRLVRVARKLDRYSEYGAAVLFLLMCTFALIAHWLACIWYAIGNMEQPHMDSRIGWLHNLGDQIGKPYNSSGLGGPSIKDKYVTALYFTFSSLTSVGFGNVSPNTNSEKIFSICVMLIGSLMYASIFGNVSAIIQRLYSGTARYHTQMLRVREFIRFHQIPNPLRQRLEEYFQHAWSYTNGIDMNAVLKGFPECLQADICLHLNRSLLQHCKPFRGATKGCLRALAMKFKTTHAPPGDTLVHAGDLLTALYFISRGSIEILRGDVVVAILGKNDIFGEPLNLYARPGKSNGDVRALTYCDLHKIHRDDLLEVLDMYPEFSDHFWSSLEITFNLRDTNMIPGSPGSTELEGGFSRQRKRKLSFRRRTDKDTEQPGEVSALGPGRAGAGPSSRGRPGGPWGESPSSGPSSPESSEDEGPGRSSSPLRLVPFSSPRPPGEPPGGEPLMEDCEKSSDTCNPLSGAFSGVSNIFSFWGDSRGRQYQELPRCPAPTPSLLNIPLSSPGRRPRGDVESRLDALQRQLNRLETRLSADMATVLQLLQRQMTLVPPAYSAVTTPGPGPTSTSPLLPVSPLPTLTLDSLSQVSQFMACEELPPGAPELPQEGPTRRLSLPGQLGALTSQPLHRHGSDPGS", "test": "primary screen, population patch clamp on CHO cells stably expressing hERG; higher = less effect of the substance", "units": {"hERG current change (%, negative = inhibition) at 10uM": "%"}}
{"smiles": "O=C(CSc1nnc(-c2cccnc2)n1Cc1ccco1)c1ccccc1", "hERG current change (%, negative = inhibition) at 10uM": -10.3}
{"smiles": "CCOC(=O)N1CCN(CC(O)COc2ccccc2[N+](=O)[O-])CC1.Cl", "note": "(stereo not shown)", "hERG current change (%, negative = inhibition) at 10uM": -0.882}
{"smiles": "COC(=O)c1ccc(NC(=O)CSc2nc(N)c(NC(=O)c3ccc(Br)o3)c(=O)[nH]2)cc1", "hERG current change (%, negative = inhibition) at 10uM": 20.8}
{"smiles": "Cl.c1ccc(SCCOCCN2CCOCC2)cc1", "hERG current change (%, negative = inhibition) at 10uM": 14.3}
{"smiles": "O=C(NC12CC3CC(CC(C3)C1)C2)C12CC3CC(C1)CC(n1cnc(Cl)n1)(C3)C2", "hERG current change (%, negative = inhibition) at 10uM": 2.42}
{"smiles": "O=C(NC1CCCCCC1)C1CCN(S(=O)(=O)c2cnc[nH]2)CC1", "hERG current change (%, negative = inhibition) at 10uM": 8.78}
{"smiles": "O=C(Oc1coc(CSc2ncccn2)cc1=O)c1cccc([N+](=O)[O-])c1", "hERG current change (%, negative = inhibition) at 10uM": -81.3}
{"smiles": "Br.CCn1c(=N)n(CC(=O)c2ccco2)c2ccccc21", "hERG current change (%, negative = inhibition) at 10uM": -3.75}
{"smiles": "COc1ccc(-c2cc(C3CCN(Cc4cccc(C(F)(F)F)c4)CC3)[nH]n2)cc1", "hERG current change (%, negative = inhibition) at 10uM": -55.2}
{"smiles": "Cc1c(C(=O)N2CCN(c3ccccn3)CC2)sc2ncnc(N3CCN(c4ccccc4)CC3)c12", "hERG current change (%, negative = inhibition) at 10uM": -32.8}
{"smiles": "CC(C)CN1CCC(=O)N([C@H](CSc2ccc(Br)cc2)Cc2ccccc2)CC1", "hERG current change (%, negative = inhibition) at 10uM": -43.2}
{"smiles": "CCCCCCCCC1=NCCc2c1[nH]c1ccccc21.Cl", "hERG current change (%, negative = inhibition) at 10uM": -79.2}
{"smiles": "COc1cccc(OCc2cc(C(=O)N(Cc3nccn3C)C(C)C)no2)c1", "hERG current change (%, negative = inhibition) at 10uM": 8.5}
{"smiles": "Br.N=c1n(CCN2CCCCC2)c2ccccc2n1CC(=O)c1cccs1", "hERG current change (%, negative = inhibition) at 10uM": -25.2}
{"smiles": "CCOc1ccc(CN2CCC(Cc3ccccc3)CC2)cc1", "hERG current change (%, negative = inhibition) at 10uM": -78.3}
{"smiles": "Cc1nc(C(=O)O)nn1-c1ccc([N+](=O)[O-])cc1", "hERG current change (%, negative = inhibition) at 10uM": 2.84}
{"smiles": "COc1cc(C(=O)N/N=C/c2cc([N+](=O)[O-])cs2)cc(OC)c1OC", "hERG current change (%, negative = inhibition) at 10uM": -8.26}
{"smiles": "C=CCN(c1ccccc1)S(=O)(=O)c1ccc2c(c1)NC(=O)C(C)C(=O)N2", "note": "(stereo not shown)", "hERG current change (%, negative = inhibition) at 10uM": -4.47}
{"smiles": "COc1ccc(CCNC(=O)/C=C/c2ccco2)cc1OC", "hERG current change (%, negative = inhibition) at 10uM": 0.593}
{"smiles": "O=C(NCc1ccccc1)Nc1cccn(Cc2ccccc2Cl)c1=O", "hERG current change (%, negative = inhibition) at 10uM": 18.8}
{"smiles": "CCN(CC)S(=O)(=O)c1cccc(C(=O)OCC(=O)Nc2ccccc2OC(F)F)c1", "hERG current change (%, negative = inhibition) at 10uM": -7.37}
{"smiles": "O=C(NCC1CCCO1)C1CCN(C2CCN(Cc3ccco3)CC2)CC1", "note": "(stereo not shown)", "hERG current change (%, negative = inhibition) at 10uM": -51}
{"smiles": "O=C(CCC(=O)N1CCOc2ccc(Cl)cc21)NCCCN1CCC(Cc2ccccc2)CC1", "hERG current change (%, negative = inhibition) at 10uM": -75}
{"smiles": "CCc1cc(C(=O)c2ccc(OC)cc2)c(NC(=O)CN2CCCC2)s1", "hERG current change (%, negative = inhibition) at 10uM": -12.4}
{"smiles": "O=C(O)C1C(=O)NCC1c1ccccc1", "note": "(stereo not shown)", "hERG current change (%, negative = inhibition) at 10uM": 10.6}
{"smiles": "Cc1cc(C)n(-c2nc(SCC(=O)O)c3c4c(sc3n2)CCCC4)n1", "hERG current change (%, negative = inhibition) at 10uM": 6.68}
{"smiles": "CCN1C(=O)C(CC(=O)Nc2ccc(F)cc2)N(CCc2ccc(OC)cc2)C1=S", "note": "(stereo not shown)", "hERG current change (%, negative = inhibition) at 10uM": -0.637}
{"smiles": "COc1cc(S(=O)(=O)NCc2ccncc2)c(OC)cc1Cl", "hERG current change (%, negative = inhibition) at 10uM": 6.57}
{"smiles": "COc1ccccc1CNC(=O)CCS(=O)(=O)c1ccc2c(c1)CC(C)N2C(=O)C1CC1", "note": "(stereo not shown)", "hERG current change (%, negative = inhibition) at 10uM": 15}
{"smiles": "Cc1ccc(NC(=O)C2CCN(S(C)(=O)=O)CC2)cc1C", "hERG current change (%, negative = inhibition) at 10uM": 3.29}
{"smiles": "CCOC(=O)CC(=O)CSc1nc2nc(C)cc(C)n2n1", "hERG current change (%, negative = inhibition) at 10uM": 8.34}
{"smiles": "Cc1cc(=O)nc2c3ccccc3n(CC(=O)Nc3ccccc3Br)n12", "hERG current change (%, negative = inhibition) at 10uM": -7.45}
{"smiles": "O=Cc1cn(CCOc2ccccc2)c2ccccc12", "hERG current change (%, negative = inhibition) at 10uM": 4.98}
{"smiles": "Cc1cccn2c(=O)c3cc(C(=O)NC4CCCC4)c(=N)n(CCc4ccccc4)c3nc12", "hERG current change (%, negative = inhibition) at 10uM": -74.5}
{"smiles": "CCOCCCn1c(=O)c(NC(=O)c2ccc(OCC)cc2)c2n(c1=S)CCCCC2", "hERG current change (%, negative = inhibition) at 10uM": -27.8}
{"smiles": "Cc1cc(C)n2nc(SCCOc3ccccc3F)nc2n1", "hERG current change (%, negative = inhibition) at 10uM": -22.7}
{"smiles": "Cc1ccc(OCC(=O)Nc2ccc(N3CCN(S(C)(=O)=O)CC3)cc2)cc1", "hERG current change (%, negative = inhibition) at 10uM": 17.4}
{"smiles": "COc1ccc(C2Nc3ccccc3C(=O)N2NC(C)=O)c(OC)c1", "note": "(stereo not shown)", "hERG current change (%, negative = inhibition) at 10uM": 14.3}
{"smiles": "Cc1ccc(-c2nnc(N3CCCCC3)c3ccccc23)cc1S(=O)(=O)N1CCN(C)CC1", "hERG current change (%, negative = inhibition) at 10uM": -58.7}
{"smiles": "CC(Oc1ccc([N+](=O)[O-])cc1)C(=O)NCC1CCCO1", "note": "(stereo not shown)", "hERG current change (%, negative = inhibition) at 10uM": -7.02}
{"smiles": "Cc1cccc(NC(=O)CCc2c(C)nn(-c3ccc(N4CCOCC4)nn3)c2C)c1", "hERG current change (%, negative = inhibition) at 10uM": 3.98}
{"smiles": "C=CCOc1ccc(CNc2ccc3[nH]c(=O)[nH]c3c2)cc1", "hERG current change (%, negative = inhibition) at 10uM": 1.57}
{"smiles": "COc1ccc(N=C2SC(C(=O)O)CC(=O)N2C)cc1", "note": "(stereo not shown)", "hERG current change (%, negative = inhibition) at 10uM": 1.4}
